Results filed as inconclusive are left out. Values without a mark were called inactive. The source made the active and inactive calls. The call rests on the fitted dose curve; in most records, active means well fitted curve in the direction sought with a large enough effect; inconclusive means small, poorly fitted or top-dose-only effect, or another doubt; inactive means no such curve, though single readings can be large; an effect the other way counts as inactive or inconclusive.

Assay [1] can be described thus: Quantitative High-Throughput drug screen in 47 multiple myeloma cell lines against the NCATS MIPE library collection: KMS27_JCRB cell viability assay (AID 1918970). Further: nearly all actives have a fitted effect of over 30% in size. Further: potency means the concentration at half of the fitted maximal effect. The method in brief: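 Luminescent ATP read-out (CellTiter-Glo, 5 min at room temperature) after 48 h compound exposure of 500 KMS27_JCRB cells per well; DMSO wells define full viability and media-only wells zero.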

A short description of assay [2]: Quantitative High-Throughput drug screen in 47 multiple myeloma cell lines against the NCATS MIPE library collection: KMS12BM_JCRB cell viability assay (AID 1918971). Further: nearly all actives have a fitted effect of over 35% in size. Further: potency means the concentration at half of the fitted maximal effect. In short, it runs like this:
(§1)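 qHTS of the MIPE 4.0 collection: 500 myeloma cells/well, 48 h drug exposure at 37C in 5% CO2, then CellTiter-Glo for 5 min at room temperature before luminescence reading.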

Assay [3] in a line: Quantitative High-Throughput drug screen in 47 multiple myeloma cell lines against the NCATS MIPE library collection: KMS12PE_JCRB cell viability assay (AID 1918972). Further: nearly all actives have a fitted effect of over 30% in size. Further: potency means the concentration at half of the fitted maximal effect.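 On viability: 100% = DMSO only wells and 0% = wells with media alone.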 In short, it runs like this: (§2)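 Approved and investigational drugs from MIPE 4.0 were added by pin tool to 500 cells per well. After 48 hours at 37C, ATP-based CellTiter-Glo luminescence indicated remaining viability.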

Assay [4] is described as follows: Quantitative High-Throughput drug screen in 47 multiple myeloma cell lines against the NCATS MIPE library collection: KMS26_JCRB cell viability assay (AID 1918975). Further: nearly all actives have a fitted effect of over 45% in size. Further: potency means the concentration at half of the fitted maximal effect. The method in brief:
as §1

Assay [5] in a line: Quantitative High-Throughput drug screen in 47 multiple myeloma cell lines against the NCATS MIPE library collection: MOLP8_DSMZ cell viability assay (AID 1918977). Further: nearly all actives have a fitted effect of over 45% in size. Further: potency means the concentration at half of the fitted maximal effect. The method in brief:
(§3)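 MIPE 4.0 approved/investigational drugs; 500 cells/well; 48 h 37 °C humidified 5% CO2; CTG luminescence readout; DMSO = 100%, media = 0% viability.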

Assay [6] can be described thus: Quantitative High-Throughput drug screen in 47 multiple myeloma cell lines against the NCATS MIPE library collection: NCIH929_DSMZ cell viability assay (AID 1918978). Further: nearly all actives have a fitted effect of over 35% in size. Further: potency means the concentration at half of the fitted maximal effect. The method in brief:
as §3

Assay [7] can be described thus: Quantitative High-Throughput drug screen in 47 multiple myeloma cell lines against the NCATS MIPE library collection: MM1S_ATCC cell viability assay (AID 1918980). Further: nearly all actives have a fitted effect of over 45% in size. Further: potency means the concentration at half of the fitted maximal effect. The method in brief:
as §3

Assay [8] can be described thus: Quantitative High-Throughput drug screen in 47 multiple myeloma cell lines against the NCATS MIPE library collection: MM1R_ATCC cell viability assay (AID 1918981). Further: nearly all actives have a fitted effect of over 35% in size. Further: potency means the concentration at half of the fitted maximal effect. In short, it runs like this: as §3
The nature of assay [9]: Quantitative High-Throughput drug screen in 47 multiple myeloma cell lines against the NCATS MIPE library collection: KMS28PE_JCRB cell viability assay (AID 1918983). Further: nearly all actives have a fitted effect of over 35% in size. Further: potency means the concentration at half of the fitted maximal effect. In short, it runs like this:
as §3

Assay [10] is described as follows: Quantitative High-Throughput drug screen in 47 multiple myeloma cell lines against the NCATS MIPE library collection: OPM1_PLB cell viability assay (AID 1918989). Further: nearly all actives have a fitted effect of over 40% in size. Further: potency means the concentration at half of the fitted maximal effect. The method in brief:
as §3

A short description of assay [11]: Quantitative High-Throughput drug screen in 47 multiple myeloma cell lines against the NCATS MIPE library collection: MMM1_PLB cell viability assay (AID 1918976). The method in brief:
as §3

Assay [12] in a line: Quantitative High-Throughput drug screen in 47 multiple myeloma cell lines against the NCATS MIPE library collection: LP1_DSMZ cell viability assay (AID 1918982). Further: nearly all actives have a fitted effect of over 35% in size. Further: potency means the concentration at half of the fitted maximal effect. The method in brief: as §3
Assay [13] is described as follows: Quantitative High-Throughput drug screen in 47 multiple myeloma cell lines against the NCATS MIPE library collection: OCIMY7_PLB cell viability assay (AID 1918987). Further: nearly all actives have a fitted effect of over 65% in size. Further: potency means the concentration at half of the fitted maximal effect. The method in brief: as §3
Assay [14] in a line: Quantitative High-Throughput drug screen in 47 multiple myeloma cell lines against the NCATS MIPE library collection: KMS21BM_JCRB cell viability assay (AID 1918974). Further: potency means the concentration at half of the fitted maximal effect. The settings on record: ATP luminescence, 48 h; viability: at 45.8 µM (top of the series) unless noted. The method in brief:
as §2

The nature of assay [15]: Quantitative High-Throughput drug screen in 47 multiple myeloma cell lines against the NCATS MIPE library collection: L363_DSMZ cell viability assay (AID 1918984). Further: potency means the concentration at half of the fitted maximal effect; nearly all actives have a fitted effect of over 40% in size. The method in brief:
as §3

A short description of assay [16]: Quantitative High-Throughput drug screen in 47 multiple myeloma cell lines against the NCATS MIPE library collection: KMS20_JCRB cell viability assay (AID 1918973). Further: nearly all actives have a fitted effect of over 45% in size. Further: potency means the concentration at half of the fitted maximal effect. The method in brief:
as §2

A short description of assay [17]: Quantitative High-Throughput drug screen in 47 multiple myeloma cell lines against the NCATS MIPE library collection: KMS34_JCRB cell viability assay (AID 1918985). Further: nearly all actives have a fitted effect of over 40% in size. Further: potency means the concentration at half of the fitted maximal effect. In short, it runs like this:
as §3

Assay [18] is described as follows: Quantitative High-Throughput drug screen in 47 multiple myeloma cell lines against the NCATS MIPE library collection: SKMM1_PLB cell viability assay (AID 1919863). Further: nearly all actives have a fitted effect of over 35% in size. Further: potency means the concentration at half of the fitted maximal effect. As to conditions: SKMM1 myeloma viability, CellTiter-Glo ATP, 48 h; viability: hits give low values. In short, it runs like this: as §3
(In general: In ATP-based viability assays light output follows the ATP content of the culture.)

Assay [19] in a line: Quantitative High-Throughput drug screen in 47 multiple myeloma cell lines against the NCATS MIPE library collection: OCIMY1_PLB cell viability assay (AID 1918979). The method in brief: as §3
Assay [20] in a line: Quantitative High-Throughput drug screen in 47 multiple myeloma cell lines against the NCATS MIPE library collection: OCIMY5_PLB cell viability assay (AID 1918988). Further: nearly all actives have a fitted effect of over 65% in size. Further: potency means the concentration at half of the fitted maximal effect. The method in brief:
as §3

As for `CCC[C@@H]1C[C@@H](C(=O)N[C@@H]([C@H]2O[C@H](SC)[C@H](O)[C@@H](O)[C@H]2O)[C@@H](C)O)N(C)C1`, the Potency entry in [1], in assay [3], in assay [4], in assay [5], in assay [6] and in assay [7] was “inactive” in each case. For the same compound, the Potency result in assay [8], in assay [9] and in assay [10] was “inactive” each time. The Potency in assay [2] is 2.64 µM (active).

For the compound `O=C(O)c1cn(-c2ccc(F)cc2)c2cc(N3CCNCC3)c(F)cc2c1=O`, the Potency entry in assay [1], in [3], in assay [4], in assay [8], in assay [12] and in [9] was “inactive” in each case. Besides, the Potency result in [13] and in assay [10] was “inactive” in each case. The results for the Potency in [2], in assay [11] and in [7] were 2.35 µM (active), 11.8 µM (active) and 20.9 µM (active), respectively.

On to `Clc1ccc(C(Cn2ccnc2)OCc2c(Cl)cccc2Cl)c(Cl)c1` (stereo unspecified), for which the Potency was 23.5 µM (active) in assay [1]; 23.5 µM (active) in assay [2]; 14.8 µM (active) in assay [3]; 20.9 µM (active) in [14]; 18.7 µM (active) in [15]; 29.6 µM (active) in assay [13].

Regarding `CC[C@]1(O)C[C@H]2CN(CCc3c([nH]c4ccccc34)[C@@](C(=O)OC)(c3cc4c(cc3OC)N(C=O)[C@H]3[C@@](O)(C(=O)OC)[C@H](OC(C)=O)[C@]5(CC)C=CCN6CC[C@]43[C@@H]65)C2)C1`, the Potency in assay [1] is 0.0166 µM (active); in assay [2], 0.0019 µM (active); in assay [3] it was 0.0743 µM (active); in [16], 0.0148 µM (active); in assay [4], 0.0372 µM (active); in assay [11], 1.05 µM (active). Besides, the Potency in assay [9] is 0.0047 µM (active); in assay [15], 0.132 µM (active); in [17], 0.0019 µM (active); in assay [13] it was 0.0235 µM (active); in [10] it was 0.0053 µM (active); in assay [18], 0.0053 µM (active).

As for `O=c1c(O)c(-c2cc(O)c(O)c(O)c2)oc2cc(O)cc(O)c12`, the Potency entry in assay [1], in assay [3], in assay [16] and in [19] was “inactive” each time. The Potency in assay [2] was 23.5 µM (active); in assay [11] it was 18.7 µM (active); in [5] it was 18.7 µM (active); in [8], 20.9 µM (active); in assay [9], 23.5 µM (active); in [20], 23.5 µM (active). Further, the Potency in assay [18] was 20.9 µM (active).

With `Cc1cc(Cl)ccc1OCCCC(=O)NO`, the Potency in [1] is 3.32 µM (active); in assay [2], 16.6 µM (active); in [3], 14.8 µM (active); in [16], 4.18 µM (active); in assay [4], 8.33 µM (active); in assay [11] it was 2.64 µM (active). Besides, the Potency in [6] is 2.64 µM (active); in assay [7], 1.18 µM (active); in [8], 23.5 µM (active); in assay [12], 26.4 µM (active); in assay [17] it was 26.4 µM (active); in [13], 0.59 µM (active). In addition, the Potency in assay [10] was 20.9 µM (active). Moreover, the Potency result in assay [5] is “inactive”.

Turning to `COC1=C(OC)C(=O)C(CCCCCCCCCCO)=C(C)C1=O`, the Potency is 18.7 µM (active) in [1]; 16.6 µM (active) in assay [2]; 18.7 µM (active) in assay [3]; 23.5 µM (active) in assay [4]; 20.9 µM (active) in assay [11]; 23.5 µM (active) in assay [6]. For the same compound, the Potency is 14.8 µM (active) in assay [9], 14.8 µM (active) in assay [15], 16.6 µM (active) in assay [13] and 20.9 µM (active) in [20]. Besides, in assay [19], the Potency result is “inactive”.

For orientation: viability means a read-out of living cells in per cent, often relative to untreated cells. Regarding `NC(=NCc1ccccc1)NC(=O)c1nc(Cl)c(N)nc1N`, the Potency was 33.2 µM (active) in assay [1]; 23.5 µM (active) in assay [3]; 7.43 µM (active) in [16]; 1.32 µM (active) in [6]; 0.935 µM (active) in [7]; 23.5 µM (active) in assay [15]. The Potency in [13] was 8.33 µM (active); in assay [10], 16.6 µM (active). The Potency entry in assay [2], in [4], in [19], in assay [8], in [12] and in assay [17] was “inactive” each time. For the same compound, the Potency entry in assay [20] was “inactive”. Further, in assay [18], the viability was 140%.

These data come from PubChem BioAssay (NCATS).
